Source: PubChem BioAssay
Most compounds without a hit are left out; they make up all but 6.5% or so of the library.
Spn MK inh = S. pneumoniae mevalonate kinase inhibition; purified MK, PK/LDH-coupled NADH absorbance 340 nm; 65,000 compounds, 0.48% hits; AID 555; inhibition, % at 10 µM;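 active = ranked among the strongest by inhibition in the single 10 µM screen, a fixed top-ranked set picked for dose follow-up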
NADH coupling = inhibitors of enzymes used to reach an NAD/NADH endpoint | coupled PK/LDH NADH assays, four targets | IC50, µM (top dose mostly 10 µM), inactives show top-dose inhibition | 65,000 compounds, 0.02% hits | AID 774;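 active = single-dose screening hits from any of four coupled enzyme assays that gave an IC50 when retested across doses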;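 also: the DPM-DC format reads NADH fluorescence rather than 340 nm absorbance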
DPM-DC inhibit = S. pneumoniae DPM-DC inhibition; purified DPM-DC, PK/LDH coupled NADH fluorescence; calls only at 10 µM; 65,000 compounds, 0.49% hits; AID 556;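 active = the 320 compounds with the highest percent inhibition in the single-dose primary screen, excluding strongly autofluorescent ones, cut at about 32% in these data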;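 also: kinetic rate of NADH fluorescence loss reporting ADP formed by the decarboxylase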
Abs 340nm = absorbance at 340 nm. compound absorbance at 340 nm, fold over control. fold change at 10 µM. 65,000 tested, under 10 active. AID 708;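 active = at 10 µM dose, initial 340 nm absorbance at least 2 fold that of control wells; inactive = change under 2 fold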;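 also: initial absorbance extrapolated from kinetic A340 decline of NADH oxidation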
Autofluor 339 = intrinsic fluorescence of library compounds, ex339/em460 – biochemical, MLSMR library, data from DPM-DC assay, artefact control, profiling panel; compound autofluorescence, ex339/em460 nm, NADH buffer; active compounds read high; 1 = no-compound wells, NADH background; fluorescence fold increase at 10 µM; 65,000 compounds, 5.5% hits; AID 709;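 active = at 10 µM, mean starting fluorescence two-fold or more over control wells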;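 also: signal is the first read of a kinetic run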
PMK inhibit = inhibitors of Streptococcus pneumoniae phosphomevalonate kinase. purified PMK, PK/LDH-coupled NADH absorbance 340 nm. inhibition, % at 10 µM. 65,000 compounds, 0.49% hits;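 active = top-ranked compounds by inhibition in the single 10 µM screen, taking a fixed number of the strongest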;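 also: 0% = full reaction with DMSO carrier and 100% = background rate without enzyme reaction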
* = called active by the depositor; i = inactive; / = not tested or not shown; + = active, no number.

SMILES | Spn MK inh | NADH coupling | DPM-DC inhibit | Abs 340nm | Autofluor 339 | PMK inhibit
O=C(O)C1CCCN1S(=O)(=O)c1ccc2[nH]c(=O)c(=O)[nH]c2c1 (stereo not given) | 5 | 6% | i | 1.1 | 1.7 | 8
COCCn1c(SCC(=O)NCc2ccc3c(c2)OCO3)nnc1-c1c[nH]c2ccccc12 | 3 | 2% | i | 1 | 1.1 | 3
COc1ccc2c(CSc3nc4nc(C)cc(C)n4n3)cc(=O)oc2c1 | 0 | 14% | i | 1.1 | 0.96 | 15
C=C(C)CSc1nc2c(cc1C#N)CCC2 | 5 | 2% | i | 1 | 1.1 | 0
O=C(c1nc2nc(-c3ccccc3)cc(C(F)(F)F)n2n1)N1CCOCC1 | 0 | 10% | i | 1.1 | 1.5 | 20
Cc1cc(C)c2c(CC(=O)Nc3nccs3)coc2c1 | 10 | 5% | i | 0.99 | 1.1 | 5
CN(CCc1ccccn1)C(=O)Nc1ccc(F)cc1 | 8 | 8% | i | 1.1 | 1 | 17
C=CCn1cc(C(=O)NCCCOC)c(=O)c2cc(S(=O)(=O)N(CC)CC)ccc21 | 4 | 4% | i | 1 | 1.2 | 9
O=C(CN1C(=O)c2cccc3cccc1c23)N1CCN(Cc2ccc3c(c2)OCO3)CC1 | 8 | 7% | i | 1.1 | 2* | 3
CCOC(=O)c1[nH]c2cc(OC)c(OC)cc2c1NC(=O)CN(C)C1CCCCC1 | 11 | 13% | / | 1.1 | 3.7* | 14
CCOc1ccc(C2c3c(oc4cc(C)c(C)cc4c3=O)C(=O)N2CCCN(C)C)cc1OC (stereo not given) | 10 | 14% | i | 1.1 | 1.1 | 28*
COc1ccc(Cl)c(NCCC(=O)O)c1 | 4 | 0% | i | 1 | 1 | 0
O=C(CCNc1ccc(F)cc1)c1ccco1 | 8 | 8% | i | 1 | 1.1 | 5
O=c1oc2c3c4c(cc2c(C(F)(F)F)c1CCN1CCOCC1)CCCN4CCC3 | 0 | 4% | i | 1 | 1.1 | 4
COc1cccc(-c2nn(C)c3sc(C(=O)NCc4ccccn4)cc23)c1 | 7 | 7% | / | 1.1 | 4.9* | 7
CCCCNC(=O)c1cccc(C(=O)NCCCC)c1 | 10 | 5% | i | 1 | 1.1 | 6
c1ccc(-c2cnnc(SCc3cn4cccnc4n3)n2)cc1 | 9 | 6% | i | 1.1 | 1 | 9
O=C(N=C1SCC(=O)N1c1ccccc1Cl)c1ccco1 | 0 | 0% | i | 1.1 | 1.1 | 0
O=C1NC(c2ccco2)Nc2ccccc21 (stereo not given) | 5 | 4% | / | 0.99 | 2.9* | 15
CCOC(=O)c1c(C)n(C)c2ccc(O)c(CN3CCC(C)CC3)c12 | 48* | 18% | i | 1 | 1.1 | 7
COc1ccc(-c2cc(-c3ccccc3)n3ncnc3n2)cc1 | 3 | 2% | / | 1.1 | 2.4* | 0
COC(=O)c1cc(OC)c(OC)cc1NC(=O)c1c(C)noc1C | 4 | 1% | i | 1.1 | 1.1 | 0
Cc1cc(NC(=O)c2cc(C)on2)no1 | 8 | 7% | i | 1 | 1.1 | 9
O=C(NC1CC1)c1ccc2c(c1)ncn2C1CCCC1 | 2 | 17% | i | 0.99 | 0.97 | 28*
Cc1nc2[nH]c(=O)c3c(n2n1)NC1=C(C(=O)CC(C)(C)C1)C3c1ccc(F)cc1 (stereo not given) | 1 | 5% | / | 1.1 | 3.8* | 8
SMILES | Spn MK inh | NADH coupling | DPM-DC inhibit | Abs 340nm | Autofluor 339 | PMK inhibit
CCOC(=O)Nc1ccc(OC)cc1S(=O)(=O)N1CCCCC1 | 3 | 1% | i | 1 | 1.1 | 8
CC(=O)CCc1c[nH]c2c(C(=O)O)cccc12 | 15 | 5% | i | 1 | 1.1 | 0
Nc1nc(CN2CCN(c3ccccn3)CC2)nc(Nc2ccc(Cl)cc2)n1 | 8 | 7% | i | 1 | 1.2 | 11
CC1(C)Cc2[nH]c(=O)c(C#N)cc2CS1 | 12 | 15% | i | 1.1 | 1.3 | 7
CC1CCCN(c2oc(-c3cccc4ccccc34)nc2C#N)C1 (stereo not given) | 4 | 2% | / | 1.1 | 3.8* | 0
C=CCNc1nc(N2CCCC2)nc2ccccc12 | 14 | 19% | + | 1.1 | 2.7* | 6
CN1CCN(C(=O)c2cc3c(ccc4ccccc43)oc2=O)CC1 | 15 | 9% | / | 1 | 3.9* | 3
CCCCCC#CCC#CCC#CCC#CCCCC(=O)O | 3 | 4% | i | 0.97 | 1 | 8
Cc1nnc2sc(-c3ccc(-c4ccc(Cl)c(C(F)(F)F)c4)o3)nn12 | 12 | 11% | / | 1.1 | 3.7* | 10
Cn1c(SCc2ccc3c(c2)OCO3)nnc1-c1ccccc1 | 4 | 2% | i | 1 | 1 | 16
Cc1c(NC(=O)CSc2nc3ccccc3n2C)c(=O)n(-c2ccccc2)n1C | 12 | 7% | i | 1 | 1 | 9
Cc1cccc(N2CCN(C(=O)Cn3nc(Cc4ccncc4)c4ccccc4c3=O)CC2)c1C | 8 | 3% | i | 0.97 | 1 | 12
CCCCC(=O)Nc1cccc2c1C(=O)N(c1ccccc1)C2=O | 9 | 3% | i | 1 | 1.1 | 0
C=CCn1c(=N)c(C(=O)OC)cc2c(=O)n3cccc(C)c3nc21 | 2 | 11% | / | 1 | 3.8* | 20
CCN1CCN(C(=O)CCCCCn2c(=O)[nH]c3cc(C(=O)OC)ccc3c2=O)CC1 | 3 | 10% | i | 0.98 | 2.6* | 19
Cc1ccc2c(c1)c1cccc3c1n2CCN3CCC(N)=O | 7 | 11% | / | 1.1 | 2.2* | 14
O=C(c1ccc(N2CCOCC2)nc1)N1CCOCC1 | 0 | 2% | i | 1 | 1.1 | 7
COc1ccccc1-c1nnc(NC(=O)C(C)SC2=NCCS2)s1 (stereo not given) | 8 | 4% | i | 1.1 | 1.1 | 0
O=C(NCc1ccc2c(c1)OCO2)c1c[nH]c2ccc(S(=O)(=O)N3CCOCC3)cc2c1=O | 2 | 10% | i | 1.1 | 2* | 17
CC1(C)Cc2noc(N)c2C(C)(C)N1OC(=O)c1ccco1 | 0 | 2% | i | 1 | 1 | 4
Cc1ccc(-c2cn3cccnc3n2)cc1NC(=O)c1c(-c2ccccc2Cl)noc1C | 0 | 5% | / | 1 | 5.2* | 10
COc1ccc2[nH]c(=O)c(CN(CCO)S(=O)(=O)c3ccc4c(c3)OCCO4)cc2c1 | 10 | 4% | i | 0.99 | 2.1* | 1
O=C1Nc2ccccc2C(O)(C(=O)NC2CC2)N1c1ccc(Cl)c(Cl)c1 (stereo not given) | 0 | 4% | i | 1 | 1.1 | 13
Cc1ccc2[nH]c(=O)c3cc(C(=O)N(C)Cc4ccco4)sc3c2c1 | 0 | 3% | / | 1.1 | 2.2* | 6
Cc1ccc(CNC(=O)C2CCCCC2C(=O)O)cc1 (stereo not given) | 1 | 3% | i | 1 | 1.1 | 7
c1ccc(-c2nc(-c3ccco3)cs2)nc1 | 9 | 13% | / | 1.1 | 2.1* | 17
